Among the data in PubChem BioAssay (NCI) are growth values, retold here.

What all share (experiment): NCI-60 one-dose screen, 48 h (100 = growth as untreated, 0 = no growth, -100 = all killed)
One assay deals with SR leukemia. The note with it: 10 µM unless noted.
In the next assay the test system is RPMI-8226 leukemia. As to conditions: 10 µM unless noted.
Another assay has as its system OVCAR-8 ovarian. The note with it: 10 µM unless noted.
In the next assay the test system is OVCAR-5 ovarian. The note with it: 10 µM unless noted.
The test system of the next assay is OVCAR-4 ovarian. As to conditions: 10 µM unless noted.
A further assay concerns SK-OV-3 ovarian. The note with it: 10 µM unless noted.
For another assay, the system named is IGROV1 ovarian. The note with it: 10 µM unless noted.
The next assay concerns OVCAR-3 ovarian. The note with it: 10 µM unless noted.
The test system of another assay is NCI/ADR-RES ovarian. The note with it: 10 µM unless noted.
The test system of another assay is T-47D breast. As to conditions: 10 µM unless noted.
The test system of another assay is BT-549 breast. As to conditions: 10 µM unless noted.
A further assay deals with MDA-MB-435 melanoma. The note with it: 10 µM unless noted.
The subject of another assay is SW-620 colon. The note with it: 10 µM unless noted.
For a further assay, the system named is MCF7 breast. The note with it: 10 µM unless noted.
In another assay the test system is HCT-116 colon. As to conditions: 10 µM unless noted.
The next assay has as its system KM12 colon. As to conditions: 10 µM unless noted.
A further assay has as its system HCC-2998 colon. As to conditions: 10 µM.

This is part of a sample that, as a whole, favours compounds with a hit. Of some 83,000 tested, about 20% had one in any assay.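 Testing used 96-well plates and a 48-hour single-concentration exposure. Example: -40 means 40% of the starting cells died.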 Unmarked numbers belong to inactive results. Calls of active or inactive are those of the source. Rule for the calls: active = growth percent below 10; inactive = the rest.

As for `CC/C(=C(/c1ccc(Cl)cc1)c1ccc(OCCN2CCCCC2)cc1)c1ccc(Cl)cc1`, the growth was 5.18% (active) in the assay on SR leukemia; 76.3% with RPMI-8226 leukemia; 81.4% in the assay with OVCAR-8 ovarian; 79.9% with OVCAR-5 ovarian; 63.9% in the assay with OVCAR-4 ovarian; 83.7% in the assay with SK-OV-3 ovarian. In addition, the growth with IGROV1 ovarian was 91.7%; with OVCAR-3 ovarian it was 78.7%; in the assay with NCI/ADR-RES ovarian, 84.9%; with T-47D breast it was 43.9%; with BT-549 breast, 85.9%; in the assay on MDA-MB-435 melanoma, 86.4%. Further, the growth in the assay with SW-620 colon is 65.2%; with MCF7 breast, 26.6%; in the assay on HCT-116 colon it was 61.3%; in the assay with KM12 colon, 69.2%.

For the compound `CN1CCN(c2ccc(OC(F)(F)F)c(Nc3ncc4c(n3)-c3c(c(C(N)=O)nn3CCO)CC4)c2)CC1`, the growth in the assay on SR leukemia is 4.81% (active); in the assay on RPMI-8226 leukemia it was 32.7%; in the assay with OVCAR-8 ovarian it was 9.62% (active); with OVCAR-5 ovarian, 19.9%; with OVCAR-4 ovarian, 71.5%; in the assay with SK-OV-3 ovarian, -3.27% (active). In addition, the growth with IGROV1 ovarian was 25.1%; in the assay with OVCAR-3 ovarian, 41%; in the assay with NCI/ADR-RES ovarian it was 12.9%; in the assay on T-47D breast, 43.9%; in the assay on BT-549 breast it was 27.8%; in the assay with MDA-MB-435 melanoma, -50.5% (active). The growth in the assay with SW-620 colon was 9.76% (active); with MCF7 breast, 22.1%; in the assay with HCC-2998 colon, 17%; in the assay on KM12 colon, 9.34% (active).

For the compound `C[C@@H](N)c1ccc(C(=O)Nc2ccnc3[nH]ccc23)cc1`, the growth is 9.45% (active) in the assay with SR leukemia; 64.7% with RPMI-8226 leukemia; 36.2% in the assay on OVCAR-8 ovarian; 42.9% in the assay on OVCAR-5 ovarian; 69.9% in the assay on OVCAR-4 ovarian; -45.2% (active) with SK-OV-3 ovarian. The growth with IGROV1 ovarian was 27.9%; in the assay on OVCAR-3 ovarian it was 57.9%; with NCI/ADR-RES ovarian, 84%; with T-47D breast, 61.9%; in the assay with BT-549 breast, 13.9%; with MDA-MB-435 melanoma, 80.4%. Moreover, the growth in the assay with SW-620 colon was 20.5%; in the assay with MCF7 breast, 42.7%; in the assay with HCT-116 colon, 14.4%; in the assay on KM12 colon, 30.3%.

In the case of `CNC(=O)c1c(C)oc2cc(Oc3ncnc4cc(OC)c(OC)cc34)ccc12`, the growth with SR leukemia was 85.7%; in the assay on RPMI-8226 leukemia it was 105%; with OVCAR-8 ovarian, 85.3%; in the assay with OVCAR-5 ovarian, 95.3%; with OVCAR-4 ovarian, 78.3%; in the assay on SK-OV-3 ovarian, 92.3%. Moreover, the growth with IGROV1 ovarian was 95.2%; in the assay on OVCAR-3 ovarian it was 89.2%; with NCI/ADR-RES ovarian, 95.1%; in the assay on T-47D breast it was 94%; in the assay on BT-549 breast, 73.6%; in the assay on MDA-MB-435 melanoma it was 114%. In addition, the growth in the assay on SW-620 colon is 104%; in the assay on MCF7 breast, 97.6%; in the assay with HCT-116 colon it was 93.7%; with KM12 colon it was 102%.

In the case of `CNc1ncc2cc(-c3cc(NC(=O)NCCC(C)(C)C)c(F)cc3C)c(C)nc2n1`, the growth with SR leukemia is 17.7%; in the assay on RPMI-8226 leukemia, 21%; in the assay on OVCAR-8 ovarian, 27%; with OVCAR-5 ovarian, 6.28% (active); in the assay on OVCAR-4 ovarian it was 33.2%; in the assay with SK-OV-3 ovarian, -26% (active). Moreover, the growth in the assay with IGROV1 ovarian is -10.2% (active); in the assay on OVCAR-3 ovarian it was 54.5%; in the assay on NCI/ADR-RES ovarian it was 24.7%; in the assay with T-47D breast, -2% (active); in the assay with BT-549 breast, 30.5%; with MDA-MB-435 melanoma, 9.76% (active). Besides, the growth was 17.5% in the assay with SW-620 colon, 45.7% in the assay on MCF7 breast, 4.36% (active) with HCT-116 colon and 18.2% in the assay with KM12 colon.

Regarding `O=C(Nc1cnn2ccc(N3CCC[C@@H]3c3cc(F)ccc3F)nc12)N1CC[C@H](O)C1`, the growth is 72.1% in the assay with SR leukemia; 91.1% with RPMI-8226 leukemia; 80.4% in the assay with OVCAR-8 ovarian; 114% in the assay on OVCAR-5 ovarian; 117% in the assay with OVCAR-4 ovarian; 79.6% in the assay on SK-OV-3 ovarian. Also, the growth with IGROV1 ovarian is 105%; in the assay on OVCAR-3 ovarian, 99.9%; in the assay with NCI/ADR-RES ovarian it was 97%; in the assay with T-47D breast, 78.3%; with BT-549 breast it was 90.5%; in the assay on MDA-MB-435 melanoma, 93%. For the same compound, the growth is 106% in the assay on SW-620 colon, 99.7% with MCF7 breast, 83.1% in the assay on HCT-116 colon and 26.7% in the assay on KM12 colon.

Regarding `CCN1CCN(CCCN(C[C@H]2Cc3ccccc3CN2)[C@H]2CCCc3cccnc32)CC1`, the growth in the assay with SR leukemia is 53.6%; in the assay with RPMI-8226 leukemia, 81.8%; with OVCAR-8 ovarian it was 85.3%; with OVCAR-5 ovarian it was 92.7%; in the assay on OVCAR-4 ovarian, 89.5%; in the assay on SK-OV-3 ovarian, 89.4%. Besides, the growth in the assay on IGROV1 ovarian was 94.5%; in the assay with OVCAR-3 ovarian, 84.2%; in the assay with NCI/ADR-RES ovarian, 92.1%; in the assay with T-47D breast it was 103%; in the assay with BT-549 breast, 79.7%; with MDA-MB-435 melanoma, 105%. Further, the growth with SW-620 colon is 89.6%; in the assay with MCF7 breast, 100%; with HCC-2998 colon, 102%; in the assay with KM12 colon, 87.1%.

In the case of `Cc1cn(-c2cc(NC(=O)c3ccc(C)c(Nc4nccc(-c5cnccn5)n4)c3)cc(C(F)(F)F)c2)cn1`, the growth with SR leukemia is 21.5%; in the assay on RPMI-8226 leukemia, 54%; with OVCAR-8 ovarian, 47.1%; with OVCAR-5 ovarian it was 79%; with OVCAR-4 ovarian, 99.7%; in the assay on SK-OV-3 ovarian, 59.4%. The growth with IGROV1 ovarian is 85.1%; with OVCAR-3 ovarian, 103%; with NCI/ADR-RES ovarian, 63.8%; with T-47D breast, 66.7%; with BT-549 breast, 98.8%; in the assay on MDA-MB-435 melanoma, 23.2%. The growth was 75.5% in the assay with SW-620 colon, 69% in the assay on MCF7 breast, 42.6% with HCT-116 colon and 46.4% with KM12 colon.

With `c1cn2cc(-c3ccc4cn[nH]c4c3)nc(Nc3ccc(N4CCOCC4)cc3)c2n1`, the growth with SR leukemia was 50%; in the assay on RPMI-8226 leukemia, 63.4%; with OVCAR-8 ovarian it was 20%; in the assay with OVCAR-5 ovarian it was 64.2%; with OVCAR-4 ovarian it was 3.99% (active); with SK-OV-3 ovarian, 21%. Further, the growth with IGROV1 ovarian is 58.7%; in the assay with OVCAR-3 ovarian it was 71.9%; in the assay with NCI/ADR-RES ovarian it was 39.2%; with T-47D breast, 49.2%; in the assay on BT-549 breast, 66.2%; with MDA-MB-435 melanoma, 76.8%. Further, the growth in the assay with SW-620 colon was 69.2%; with MCF7 breast, 66.2%; with HCT-116 colon, 52.4%; in the assay on KM12 colon it was 20.5%.
